# PLC-gamma1 inh: PLC-gamma1 enzyme inhibitors, primary screen, biochemical, fluorescence, purified enzyme. 370,000 compounds, 0.84% hits. fluorogenic substrate. 1-phosphatidylinositol 4,5-bisphosphate phosphodiesterase gamma-1 (Homo sapiens), P19174. inhibition, % at 12.2 µM; in the data active means inhibition above about 9.5%
# PLC-beta3 inh: human PLC-beta3 inhibitors, primary screen, biochemical, fluorescence; 370,000 compounds, 0.18% hits; 1-phosphatidylinositol 4,5-bisphosphate phosphodiesterase beta-3 (Homo sapiens), Q01970; Purified PLC-beta3, fluorogenic substrate; inhibition, % at 12.2 µM;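 further: 0% = median of compound wells on plate and 100% = full blocker control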
# proKLK7 act: proKLK7 zymogen activators, primary screen, biochemical, fluorescence intensity. AID 652039, 2013. 370,000 compounds, 0.9% hits. purified proKLK7, EDANS-DABCYL substrate fluorescence; 100% is mature enzyme control, 0% vehicle. activation, % at 7 µM;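 active means activation above the mean of all tested compounds plus 3 SD, computed per campaign excluding outliers beyond control limits, cut at about 13% in these data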
# ADAM17 inh: ADAM17 inhibitors, primary screen, biochemical, QFRET; inhibition, % at 6.95 µM; Disintegrin and metalloproteinase domain-containing protein 17 (Homo sapiens), P78536; recombinant ADAM17, EDANS/DABCYL FRET peptide cleavage; AID 720648, 2013; 370,000 compounds, 0.83% hits;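 active means inhibition above the mean of compounds lying between control limits plus 3 SD, set per campaign, cut at about 8.5% in these data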;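 further: 0% = DMSO-only wells as the low control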
# ADAM10 inh: human ADAM10 inhibitors, primary screen, biochemical, QFRET, HTS | Disintegrin and metalloproteinase domain-containing protein 10 (Homo sapiens), O14672 | recombinant ADAM10, EDANS/DABCYL FRET peptide cleavage, 3 h | inhibition, % at 7 µM | 370,000 compounds, 0.62% hits;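 active means inhibition above a per-campaign cutoff equal to the mean of compounds falling between control-based bounds plus 3 SD, cut at about 20% in these data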;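 further: 0% = DMSO wells while the 100% control is not disclosed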
# Target sequence (O14672 214-748 limits assumed): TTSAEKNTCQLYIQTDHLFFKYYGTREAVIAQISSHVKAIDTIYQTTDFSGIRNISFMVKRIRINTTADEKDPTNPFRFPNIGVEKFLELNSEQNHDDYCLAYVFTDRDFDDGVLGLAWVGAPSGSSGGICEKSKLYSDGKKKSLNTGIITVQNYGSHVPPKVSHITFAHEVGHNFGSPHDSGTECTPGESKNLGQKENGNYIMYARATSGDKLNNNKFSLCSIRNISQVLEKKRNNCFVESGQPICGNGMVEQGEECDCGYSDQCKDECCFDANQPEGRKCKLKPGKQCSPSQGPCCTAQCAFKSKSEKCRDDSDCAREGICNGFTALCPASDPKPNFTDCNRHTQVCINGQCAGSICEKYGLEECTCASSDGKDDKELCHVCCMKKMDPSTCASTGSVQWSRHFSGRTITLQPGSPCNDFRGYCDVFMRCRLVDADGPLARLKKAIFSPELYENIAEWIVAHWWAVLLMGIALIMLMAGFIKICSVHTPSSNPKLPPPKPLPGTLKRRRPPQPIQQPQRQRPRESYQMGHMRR
# PLCg1 ctr: PLC-gamma1 enzyme inhibitors, counter-screen for PLC-beta3 inhibitor project, biochemical, fluorescence. purified PLC-gamma1, fluorogenic substrate. shares compounds with PLC-gamma1 inh. AID 743258, 2014. 3,300 compounds, 3.1% hits. inhibition, % at 12.3 µM; in the data active means inhibition above about 9.5%
# PLCb3 confirm: PLC-beta3 inhibitor confirmation, biochemical, fluorescence, purified enzyme. shares compounds with PLC-gamma1 inh. fluorogenic substrate fluorescence. inhibition, % at 12.3 µM. 3,300 compounds, 1% hits
# * = called active by the depositor; i = inactive; . = no result given. Most compounds without a hit are left out; they make up all but 2.9% or so of the library. Unless noted, no stated cut-off is given here; in the data, active means inhibition above about 11%; inactive means the rest.
SMILES,PLC-gamma1 inh,PLC-beta3 inh,proKLK7 act,ADAM17 inh,ADAM10 inh,PLCg1 ctr,PLCb3 confirm
C[C@H](CO)N1C[C@H](C)[C@@H](CN(C)C(=O)Nc2ccccc2)Oc2ccc(NC(=O)Nc3ccc4c(c3)OCO4)cc2C1=O,-2.3,-1.6,0.1,1.4,-3.3,.,.
O=C(Cc1ccc(NC(=O)C2CCN(C(=O)C3CCCCC3)CC2)cc1)Nc1ccc(C(=O)N2CCOCC2)cc1,12.9*,9.7,0.4,6.0,2.4,0.2,3.3
Cc1cc(C)c(C#N)c(SCC(=O)Nc2cccc(S(=O)(=O)N3CCCC3)c2)n1,-19.4,-46.3,-0.5,-11.4,-20.2,.,.
Cc1ccc(NS(=O)(=O)c2cc(C(=O)Nc3cccc([N+](=O)[O-])c3)ccc2C)cc1,-0.3,1.0,0.3,3.2,-3.8,.,.
COC(=O)[C@@H]1N=C(c2ccc(OC)cc2)O[C@]12C(=O)N(Cc1cn(Cc3ccccc3)nn1)c1cccc(Cl)c12,0.9,-1.5,-0.7,5.3,16.2,.,.
Cc1cccn2c(=O)c(C(=O)NC3CC(C)CC(C)(C)C3)c(O)nc12 (stereo not drawn),-2.8,-3.0,0.1,-3.9,-3.2,.,.
COc1ccc(N2CCN(S(=O)(=O)CCNC(=O)c3cc(=O)c4ccccc4o3)CC2)cc1,1.9,-6.6,-0.5,-2.7,-5.2,.,.
COc1ccc(C(=O)N[C@H](C(=O)NCC2CCCCC2)C(C)C)cc1,11.7*,1.7,0.0,-0.1,0.8,-12.2,-9.9
Cc1ccc(S(=O)(=O)N2CCCCC2C(=O)N2CCN(Cc3ccccc3)CC2)cc1 (stereo not drawn),12.1*,7.9,0.9,2.6,8.2,-2.8,-1.3
CCOC(=O)[C@]12CCCC3=C1N(CCC3)C(=O)[C@@H](CC(=O)NCc1cccc3ccccc13)C2,0.0,2.1,-0.2,0.7,8.4,.,.
C(=C\c1ccccc1)/C=N/n1cnnc1,10.3*,-2.5,0.0,-0.5,-9.3,7.8,3.6
Cc1ccc2ccc(C(Nc3ccccc3)c3ccccc3)c(O)c2n1 (stereo not drawn),-12.1,-4.0,0.4,7.7,12.9,.,.
COc1cc(C(=O)NCCN2C(=O)S/C(=C\c3cccs3)C2=O)cc(OC)c1OC,10.2*,0.6,-0.2,-2.3,3.7,0.8,1.9
Cc1ccc(CNS(=O)(=O)c2ccc([N+](=O)[O-])cc2)cc1,12.2*,-3.2,-0.3,8.1,9.2,3.9,2.6
O=C(CSc1nc2ccccc2[nH]1)NCCc1ccc(Cl)cc1,11.1*,6.2,0.4,6.6,9.4,-1.2,1.5
CC(CCN1CCC(C(O)(c2ccccc2)c2ccccc2)CC1)Oc1cc(F)cc(C#N)c1 (stereo not drawn),11.5*,3.6,0.1,6.0,6.8,8.3,3.3
CCCCn1cnc2c1c(=O)[nH]c(=O)n2CCCC,6.5,11.2*,-0.5,2.0,-1.9,-4.0,6.5
CCN(CC(=O)Nc1ccccc1OC)C(=O)c1ccc2[nH]c3c(c2c1)CC(C)CC3 (stereo not drawn),-48.3,-67.6,5.6,-2.7,-18.4,.,.
CCC(C)NC(=O)c1ccccc1NC(=O)COc1ccc(OC)cc1 (stereo not drawn),10.8*,5.7,-0.2,3.8,12.6,-3.0,0.1
COc1ccccc1NC(=O)Cn1c(=O)n(C)c(=O)c2sc3c(c21)COC(C)(C)C3,12.5*,2.4,0.4,0.8,10.5,-4.6,1.2
CCOc1ccc(NC(=O)NCc2ccc3c(c2)OCO3)cc1,9.5*,-7.4,-0.7,-4.5,-9.6,-7.5,-4.4
CCOC(=O)c1cc(-c2ccccc2)nn1CC1CC(c2ccc(OC)cc2)=NO1 (stereo not drawn),0.6,6.1,-0.9,2.1,9.6,.,.
COc1ccc(OCC(=O)Nc2ccccc2C(=O)NC(C)C)cc1,-1.2,-0.1,-0.2,-0.2,-3.9,.,.
COc1ccc(C2Nc3ccccc3C(=O)N2NC(=O)c2ccccc2)cc1OC (stereo not drawn),-59.2,-75.8,3.7,-37.8,-149.7,.,.
Cc1ccc(NS(=O)(=O)c2cc(NC(=O)c3cc4c(s3)CCCC4)ccc2C)c(C)c1,-0.2,-1.0,-0.7,-3.5,-5.7,.,.
SMILES,PLC-gamma1 inh,PLC-beta3 inh,proKLK7 act,ADAM17 inh,ADAM10 inh,PLCg1 ctr,PLCb3 confirm
Cc1c(NC(=O)C2CCCN(S(=O)(=O)c3ccc(F)cc3)C2)c(=O)n(-c2ccccc2)n1C (stereo not drawn),-0.5,-3.7,-0.6,-2.3,-10.1,.,.
CCCN1CCN(C(=O)Cn2nc(C)n3c(cc4c(OC)cccc43)c2=O)CC1,-206.7,-296.9,2.3,-196.6,i,.,.
Cc1ccc(-n2nnnc2SCC(=O)NCC2(N3CCOCC3)CCCCC2)cc1,9.7*,-10.3,0.2,-9.0,-8.4,-7.5,-0.9
Cc1ccc(NC(=O)CSc2nc3ncc(Cl)cc3[nH]2)c(C)c1,2.6,-4.1,0.3,-2.9,-1.1,.,.
COC(=O)C[C@H]1CC[C@@H]2[C@H](COc3ccc(NC(=O)c4ccccc4OC)cc3C(=O)N2C)O1,6.3,1.2,-0.9,0.8,2.1,.,.
CCN1C(=O)C(CC(=O)Nc2cccc(C(C)=O)c2)S/C1=N\c1ccccn1 (stereo not drawn),-0.2,5.2,-0.6,2.9,4.0,.,.
Nc1cccc(C(=O)Nc2ccc3nc(-c4cccnc4)[nH]c3c2)c1,11.6*,4.5,-0.2,0.0,-2.6,-7.4,-5.1
COC(=O)[C@]12C[C@H](CC(=O)NCCC(C)C)C(=O)N(Cc3ccco3)C1=C[C@H](C(C)C)O[C@@H]2C1CC1,0.3,2.6,0.0,-0.1,2.3,.,.
CC1=C(C(=O)OC(C)C)C(C2CC=CCC2)NC(=O)N1 (stereo not drawn),11.8*,2.8,-0.7,4.1,9.6,-3.6,-0.5
CC(C)(C)c1cc(CN2CCC(O)CC2)cc(C(C)(C)C)c1O,10.7*,1.7,-0.7,-1.9,-7.8,-3.7,-22.2
O=C(c1ccc(Br)cc1)c1cc([N+](=O)[O-])ccc1N1CCCCC1,13.5*,0.5,-1.6,-1.3,8.4,-5.3,-7.8
CCCCN(C)CCCNC(=O)C1(O)c2ccccc2NC(=O)N1c1ccc(Cl)cc1 (stereo not drawn),11.7*,3.7,0.0,4.6,-1.2,-4.6,-6.7
O=C(Nc1ccc(C(O)c2ccccc2)cc1)[C@@H]1O[C@H](CO)[C@H](O)[C@H](O)[C@H]1O (stereo partly drawn),14.0*,7.7,-0.7,2.5,2.2,-6.6,-2.2
CC1CCC2(CC1)CCC2NCc1ccc(Cl)cc1 (stereo not drawn),-1.8,0.7,.,-3.6,-6.3,.,.
N#Cc1ccc(/C=C2\CC3(OC(=O)c4cccc(F)c4)CCCN2C3)cc1 (stereo not drawn),2.5,4.8,-0.1,-0.1,0.8,.,.
Cc1c(C)n(C(=O)CSc2nncn2C)c2ccccc12,6.9,1.8,-0.7,-1.5,11.3,.,.
Cc1ccc(S(=O)(=O)N2CCCC2C(=O)NC2CCCCC2)cc1 (stereo not drawn),11.5*,8.7,-0.4,3.6,4.1,-2.7,-5.1
N=c1c(C(=O)NCCN2CCOCC2)cc2c(=O)n3ccccc3nc2n1Cc1ccc(F)cc1,-87.4,-128.9,6.5,-150.0,i,.,.
COc1cccc(CN2C(=O)CCC2(C)C(=O)NC2CCCCC2)c1 (stereo not drawn),4.0,0.0,0.1,-5.0,-7.1,.,.
O=C(O)C1CCCCN1C(=O)c1ccc(S(=O)(=O)N2CCCC2)cc1 (stereo not drawn),9.7*,0.9,-0.2,3.2,-21.3,-3.4,-0.3
COC(=O)N1CCCCC1c1cc(C(=O)NCc2ccccc2)no1 (stereo not drawn),10.4*,1.5,0.9,5.0,6.1,-1.2,-8.2

# Bioassay records (PubChem BioAssay)
